# Compound activity from PubChem BioAssay.
# Hits are enriched below; roughly 4.1% of the tested compounds scored in any of these assays.
# DAX1 inh-1 = DAX1 (NR0B1) inhibitors, primary screen, cell-based, HEK293, Gal4-DAX1, luciferase luminescence | HEK293 Gal4-DAX1 luciferase reporter | 340,000 compounds, 0.99% hits | AID 504766, 2011 | inhibition, % at 6.75 µM;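 active = inhibition above the mean over all tested compounds plus 3 SD, cut at about 4.2% in these data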;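 also: 0% = DAX1-transfected cells with DMSO and 100% = empty-vector control cells with DMSO; inhibition shows as a rise in luminescence from relieved DAX1 repression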
# Target sequence (P51843 207-470 limits assumed): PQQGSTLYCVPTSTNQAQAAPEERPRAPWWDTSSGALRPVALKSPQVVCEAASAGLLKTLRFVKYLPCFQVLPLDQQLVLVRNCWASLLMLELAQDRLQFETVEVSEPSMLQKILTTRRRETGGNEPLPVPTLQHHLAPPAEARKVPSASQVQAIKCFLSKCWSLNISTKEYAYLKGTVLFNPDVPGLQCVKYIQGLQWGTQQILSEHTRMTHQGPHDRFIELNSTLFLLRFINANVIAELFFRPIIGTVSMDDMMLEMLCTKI
# hgDAF-12 ag = H. glycines DAF-12 receptor agonists, primary screen, cell-based, luminescence, HEK293, GAL4 fusion, UAS-luciferase; activation, % at 6.8 µM; 370,000 compounds, 1.8% hits; AID 687014, 2013; HEK293 GAL4-hgDAF12 UAS-luciferase reporter, agonist luminescence; normalized to butyrate control;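 active = activation above a cutoff set at the mean of all screened compounds plus 3 SD, cut at about 10% in these data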;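 also: 0% = DMSO wells and 100% = sodium butyrate wells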
# DAX1 inh-2 = DAX1 (NR0B1) inhibitors on StAR promoter, primary screen, cell-based, luminescence, SF-1 (NR5A1), full-length DAX-1 | inhibition, % at 6.8 µM | HEK293T StAR-luciferase reporter, SF-1/DAX-1 repression relief | 370,000 compounds, 1.1% hits;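 active = inhibition above the mean over all tested compounds plus 3 SD, cut at about 3.6% in these data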;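 also: 0% = DAX-1 cells with DMSO and 100% = cells lacking DAX-1 with DMSO; higher inhibition means more luminescence from relief of DAX-1 repression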
# ssDAF-12 act = S. stercoralis DAF-12 nuclear receptor activators, primary screen, cell-based, luminescence, HEK293, GRIP1 co-expression, lit1-tk-luc; AID 652126, 2013; 370,000 compounds, 1% hits; Nuclear hormone receptor DAF-12 (Strongyloides stercoralis); HEK293 ssDAF-12/GRIP1 lit1-tk-luc reporter; % of 3 µM dafachronic acid response; activation, % at 6.8 µM;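 active = activation above the mean over all tested compounds plus 3 SD, cut at about 0.9% in these data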;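 also: 0% = DMSO-only wells and 100% = 3 µM delta7-dafachronic acid wells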
# hcDAF-12 act = H. contortus DAF-12 nuclear receptor activators, primary screen, cell-based, luminescence, HEK293, lit1-tk-luc reporter. HEK293 hcDAF-12 lit1-tk-luc reporter; 0% DMSO, 100% Δ7-dafachronic acid. activation, % at 6.8 µM. 370,000 compounds, 1.4% hits;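 active = activation above the mean of all tested compounds plus 3 SD, cut at about 5.5% in these data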;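 also: 100% = response to 3 µM Δ7-dafachronic acid high control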
# * marks the source's active call; other numbers are inactive results; . = not tested or not shown.
SMILES,DAX1 inh-1,hgDAF-12 ag,DAX1 inh-2,ssDAF-12 act,hcDAF-12 act
CN(CC(=O)Nc1cccc(F)c1)C(=O)CNS(=O)(=O)c1ccc(N(C)C)c([N+](=O)[O-])c1,4.4*,3,-1,-1,0
CCCc1nc2ccc(C)cn2c1Cc1cccc(F)c1,.,10,3.9*,1.9*,4
O=C1NCCN/C1=C\C(=O)c1ccccc1,1,6,1,0,-1
Clc1ccc(-n2nnc(-c3cccnc3Cl)n2)cn1,2,7,1,-1,2
CC(C)C[C@H]1COc2cccc(N3CCCC3)c2S(=O)(=O)N1C,.,-2,0,-1,-3
COc1ccc(C(=O)Nc2nnc(SCC(=O)NC3CC3)s2)cc1,2,11*,1,0,0
COc1ccc(O)c(C(=O)c2cnc3nc4ccccc4n3c2)c1,2,2,0,0,6.1*
COc1ccc(CNC(=O)CN2C(=O)c3ccccc3C2=O)cc1,1,0,0,-1,-1
COC(=O)C1C(c2ccccc2)NC(=O)NC1(O)C(F)(F)Cl (stereo not given),4.7*,-1,1,-1,0
COc1cc2ccccc2nn1,1,1,0,-1,2
CCCOc1ccc(C(=O)Nc2cccnc2)cc1,0,0,0,-1,-1
COc1ccc(OCC2CN(Cc3ccccc3)S(=O)(=O)CCO2)cc1 (stereo not given),.,-4,0,0,-1
CC(COc1ccc(C#N)c(F)c1)CN1CCC(C(O)(c2ccccc2)c2ccccc2)CC1 (stereo not given),.,4,-1,-1,-3
COc1cc(/C=C/c2ccc3cccc(O)c3n2)ccc1O,1,8,0,-1,0
Cn1c2ccc(F)cc2c2nnc(SCCN3CCOCC3)nc21,2,2,1,1.1*,6
CCOC(=O)N1CCN(C(=O)C[C@H]2C[C@@]3(C(=O)OC)C(=C[C@H](C(C)C)O[C@@H]3C3CC3)N(Cc3ccc(Cl)cc3Cl)C2=O)CC1,.,0,-1,-1,-4
CC(C)(C)C(=O)O/N=C(\N)COc1cccc(Cl)c1,6.9*,5,0,-1,2
COc1ccc(CCNC(=O)Cc2ccccc2)cc1OC,5.6*,1,0,-1,1
CC(C)Oc1ccc(CCc2n[nH]c(=S)n2-c2ccccc2)cc1,4.3*,1,-1,0,-2
O=C(COc1ccccc1C(=O)c1cnn(-c2ccccc2)c1)Nc1ccc2ccccc2c1,1,11*,2,1.3*,3
Cc1ccc2nc(SCC(=O)Nc3ccc(F)c([N+](=O)[O-])c3)[nH]c2c1,0,0,-1,-1,-1
COC(=O)C1=C(C)N(Cc2cccc(C(F)(F)F)c2)C(=NCc2ccc3c(c2)OCO3)NC1c1ccccc1C(F)(F)F (stereo not given),.,-1,-1,-1,-1
COc1ccc(NC(=O)c2ccc3ncsc3c2)cc1,1,10,0,1.3*,1
COc1ccc(CNC(=O)C2CC(c3ccc(OC)cc3)=NO2)cc1 (stereo not given),1,-2,0,-2,0
COC(=O)C1CN(C2CC2)CCS(=O)(=O)N1Cc1cn(Cc2ccccc2)nn1 (stereo not given),.,1,-1,-1,-1
SMILES,DAX1 inh-1,hgDAF-12 ag,DAX1 inh-2,ssDAF-12 act,hcDAF-12 act
Cc1ccc(C(=O)Nc2ccc3nc(C)sc3c2)o1,2,11*,4.0*,-1,3
CCCC(=O)Nc1ccc(NC(=O)c2ccccc2F)cn1,1,3,0,1,-1
Nc1ccn([C@@H]2O[C@H](C(=O)N[C@H](Cc3ccccc3)C(=O)NCc3cccc4c3OCO4)[C@@H](O)[C@H]2O)c(=O)n1,.,2,0,-1,2
Cc1csc(NC(=O)C2CC(=O)N(c3ccc(C)c(C)c3)C2)n1 (stereo not given),0,0,-1,1.6*,-1
COc1ccc(NS(=O)(=O)NC(=O)c2c[nH]c3ccccc23)cc1,0,2,0,-1,5.8*
NC(=O)CSc1nnc(-c2ccc3c(c2)OCO3)o1,.,13*,3,2.8*,3
Cc1c(C(=O)Nc2nccs2)oc2ccc(F)cc12,2,9,2,1.6*,6.3*
CCC(=O)OCCCN1CCC2(CCC(c3ccccc3)CC2)C1=O (stereo not given),.,-1,0,-1,5
Cc1ccc(-c2cc(C(=O)NC3CCCC3)no2)cc1,1,13*,3,0,2
Cc1cc(NC(=O)Cn2nnc(-c3ccccc3NC(=O)c3ccccc3F)n2)no1,2,2,0,1.4*,-1
COC(=O)[C@H]1C[C@@]2(c3ccccc3)c3ccccc3N(S(=O)(=O)c3ccccc3)[C@H]2N1,.,9,-1,-1,-2
O=C1c2ccccc2NC(c2ccc(Br)o2)N1O (stereo not given),1,3,2,0,2
COC(=O)C1CN(Cc2ccc(OC)cc2)CCS(=O)(=O)N1Cc1ccc(C)cc1 (stereo not given),.,-3,-2,-2,-2
O=C(COc1ccc(Cl)cc1Cl)NC(=O)N1CCCCC1,2,12*,2,0,2
O=C(CNS(=O)(=O)c1cccs1)N1CCCCC1,0,0,0,-1,0
CN(C)S(=O)(=O)c1cccc(NC(=O)c2c[nH]c3ccccc23)c1,-1,3,0,1.3*,2
CN(C)c1ccc(N=Cc2nc(-c3ccccc3)oc2OC(=O)c2cccc(Cl)c2)cc1,2,12*,3,-1,1
CCn1c(=O)c(C(=O)Nc2ccccc2C)c(O)c2ccccc21,1,3,0,1.4*,4
Cc1ccc(C(=O)OCc2nc3ccccc3s2)o1,0,8,3,0,5.8*
CCCCN1C2CCCC1CC(NC(=O)c1ccccc1Cl)C2 (stereo not given),4.7*,2,0,-1,-2
Cc1cccc(OC[C@@H](O)CN2CCC(C(O)(c3ccccc3)c3ccccc3)CC2)c1,.,0,-2,0,0
Cc1cc2sc3ccccc3c(=O)c2c(C)c1O,0,9,2,1.1*,4
O=C(Nc1ccc2nn(-c3ccccc3)nc2c1)c1cccnc1,0,3,1,-1,-1
Clc1ccc([C@H]2OC[C@@]3(CNC4CCCCC4)CS[C@H](c4ccc(Cl)cc4)N23)cc1,.,-5,1,-2,-3
COc1ccc(S(=O)(=O)N(C)C[C@@H]2OCc3cn(nn3)CCCC(=O)N([C@H](C)CO)C[C@H]2C)cc1,.,0,3.7*,-1,1
COc1ccc(NC(=O)N2CCCc3ccccc32)cc1,1,6,1,-1,4
